Values joined by “and” are separate entries in the source; they are usually repeats but may differ in a detail not shown here. Equal values may be shown once. The whole screen tested about 5,500 compounds, of which about 2,000 (36%) were called active. Not shown: some 18% with an inconclusive outcome. No stated cut-off is given here; in the data, active means normalized growth mostly below about 0.91 (no sharp cut-off); inconclusive means no clear call, values can overlap the other calls; inactive means mostly above about 0.92. The list shows a part of the results.
Assay: chemical genetic growth profiling, strain panel (AID 1159580);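 further: tested at 20 µM; growth read once vehicle control cultures reached saturation at 30 °C; 1 = growth at the plate median or of vehicle wells; lower values mean less growth of the strain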
Conditions: growth OD

Measured: normalized growth

Oc1c(Cl)c(Cl)c(Cl)c(Cl)c1Cl
active: S. cerevisiae deletion strains, locus YAL013W, strain DEP1, active compounds read low 0.885 | S. cerevisiae deletion strains, locus YBR021W, strain FUR4, active compounds read low 0.636 | S. cerevisiae deletion strains, locus YBR229C, strain ROT2, active compounds read low 0.845 | S. cerevisiae deletion strains, locus YCL029C, strain bik1, active compounds read low 0.672 | S. cerevisiae deletion strains, locus YDL035C, strain GPR1, active compounds read low 0.834 | S. cerevisiae deletion strains, locus YDL074C, strain BRE1, active compounds read low 0.704 | S. cerevisiae deletion strains, locus YDL101C, strain DUN1, active compounds read low 0.885 | S. cerevisiae deletion strains, locus YDL134C, strain PPH21, active compounds read low 0.816 | S. cerevisiae deletion strains, locus YDL185W, strain tfp1, active compounds read low 0.176 | S. cerevisiae deletion strains, locus YDL192W, strain arf1, active compounds read low 0.811 | S. cerevisiae deletion strains, locus YDR101C, strain arx1, active compounds read low 0.758 | S. cerevisiae deletion strains, locus YDR150W, strain NUM1, active compounds read low 0.786 | S. cerevisiae deletion strains, locus YDR162C, strain NBP2, active compounds read low 0.607 | S. cerevisiae deletion strains, locus YDR318W, strain mcm21, active compounds read low 0.686 | S. cerevisiae deletion strains, locus YDR388W, active compounds read low 0.763 | S. cerevisiae deletion strains, locus YDR502C, strain sam2, active compounds read low 0.73 | S. cerevisiae deletion strains, locus YEL061C, strain CIN8, active compounds read low 0.819 | S. cerevisiae deletion strains, locus YER110C, active compounds read low 0.383 | S. cerevisiae deletion strains, locus YER155C, strain BEM2, active compounds read low 0.669 | S. cerevisiae deletion strains, locus YER167W, strain BCK2, active compounds read low 0.659 | S. cerevisiae deletion strains, locus YGL078C, strain dbp3, active compounds read low 0.759 | S. cerevisiae deletion strains, locus YGL086W, strain mad1, active compounds read low 0.772 | S. cerevisiae deletion strains, locus YGL248W, strain PDE1, active compounds read low 0.818 | S. cerevisiae deletion strains, locus YGR078C, strain PAC10, active compounds read low 0.745 | S. cerevisiae deletion strains, locus YGR135W, strain pre9, active compounds read low 0.732 | S. cerevisiae deletion strains, locus YGR229C, strain SMI1, active compounds read low 0.594 | S. cerevisiae deletion strains, locus YGR252W, strain gcn5, active compounds read low 0.637 | S. cerevisiae deletion strains, locus YHR030C, strain SLT2, active compounds read low 0.792 and 0.128 | S. cerevisiae deletion strains, locus YHR079C, strain IRE1 (second series), active compounds read low 0.659 | S. cerevisiae deletion strains, locus YHR079C, strain IRE1, active compounds read low 0.111 | S. cerevisiae deletion strains, locus YHR094C, strain hxt1, active compounds read low 0.75 | S. cerevisiae deletion strains, locus YHR129C, strain ARP1, active compounds read low 0.775 | S. cerevisiae deletion strains, locus YHR200W, strain rpn10, active compounds read low 0.755 | S. cerevisiae deletion strains, locus YIL066C, strain RNR3, active compounds read low 0.71 | S. cerevisiae deletion strains, locus YIL125W, strain kgd1, active compounds read low 0.463 | S. cerevisiae deletion strains, locus YIR030C, strain dcg1, active compounds read low 0.688 | S. cerevisiae deletion strains, locus YJL095W, strain BCK1, active compounds read low 0.635 and 0.181 | S. cerevisiae deletion strains, locus YJL134W, strain LCB3, active compounds read low 0.835 | S. cerevisiae deletion strains, locus YJL168C, strain set2, active compounds read low 0.757 | S. cerevisiae deletion strains, locus YJL187C, strain SWE1 (second series), active compounds read low 0.818 | S. cerevisiae deletion strains, locus YJR043C, strain POL32, active compounds read low 0.716 | S. cerevisiae deletion strains, locus YJR066W, strain TOR1, active compounds read low 0.00405 | S. cerevisiae deletion strains, locus YJR075W, strain HOC1, active compounds read low 0.71 | S. cerevisiae deletion strains, locus YKL009W, strain mrt4, active compounds read low 0.569 | S. cerevisiae deletion strains, locus YKL068W, active compounds read low 0.759 | S. cerevisiae deletion strains, locus YKL085W, strain MDH1 (second series), active compounds read low 0.647 | S. cerevisiae deletion strains, locus YKL085W, strain MDH1, active compounds read low 0.647 | S. cerevisiae deletion strains, locus YKL190W, strain CNB1, active compounds read low 0.811 | S. cerevisiae deletion strains, locus YKR001C, strain vps1, active compounds read low 0.3 | S. cerevisiae deletion strains, locus YLR039C, strain RIC1, active compounds read low 0.332 | S. cerevisiae deletion strains, locus YLR058C, strain SHM2, active compounds read low 0.801 | S. cerevisiae deletion strains, locus YLR102C, strain apc9, active compounds read low 0.739 | S. cerevisiae deletion strains, locus YLR113W, strain HOG1, active compounds read low 0.16 | S. cerevisiae deletion strains, locus YLR262C, strain YPT6, active compounds read low 0.365 | S. cerevisiae deletion strains, locus YLR268W, strain sec22, active compounds read low 0.718 | S. cerevisiae deletion strains, locus YLR330W, strain CHS5, active compounds read low 0.778 | S. cerevisiae deletion strains, locus YLR342W, strain FKS1 (second series), active compounds read low 0.743 | S. cerevisiae deletion strains, locus YLR371W, strain rom2, active compounds read low 0.79 | S. cerevisiae deletion strains, locus YLR418C, strain cdc73, active compounds read low 0.41 | S. cerevisiae deletion strains, locus YML016C, strain PPZ1, active compounds read low 0.831 | S. cerevisiae deletion strains, locus YML032C, strain rad52, active compounds read low 0.709 | S. cerevisiae deletion strains, locus YML124C, strain tub3, active compounds read low 0.739 | S. cerevisiae deletion strains, locus YMR078C, strain ctf18, active compounds read low 0.554 | S. cerevisiae deletion strains, locus YMR223W, strain ubp8, active compounds read low 0.73 | S. cerevisiae deletion strains, locus YMR263W, strain SAP30, active compounds read low 0.773 | S. cerevisiae deletion strains, locus YMR307W, strain GAS1, active compounds read low 0.391 | S. cerevisiae deletion strains, locus YNL067W, strain RPL9B, active compounds read low 0.791 | S. cerevisiae deletion strains, locus YNL153C, strain GIM3, active compounds read low 0.85 | S. cerevisiae deletion strains, locus YNL183C, strain NPR1, active compounds read low -0.00166 | S. cerevisiae deletion strains, locus YNL233W, strain BNI4, active compounds read low 0.782 | S. cerevisiae deletion strains, locus YNL250W, strain rad50, active compounds read low 0.585 | S. cerevisiae deletion strains, locus YNL271C, strain bni1, active compounds read low 0.7 | S. cerevisiae deletion strains, locus YNL298W, strain CLA4, active compounds read low 0.679 | S. cerevisiae deletion strains, locus YNL307C, strain MCK1, active compounds read low 0.226 | S. cerevisiae deletion strains, locus YNL322C, strain KRE1, active compounds read low 0.826 | S. cerevisiae deletion strains, locus YNR052C, strain pop2, active compounds read low 0.802 | S. cerevisiae deletion strains, locus YOL147C, strain pex11, active compounds read low 0.603 | S. cerevisiae deletion strains, locus YOR061W, strain CKA2, active compounds read low 0.826 | S. cerevisiae deletion strains, locus YOR069W, strain VPS5, active compounds read low 0.849 | S. cerevisiae deletion strains, locus YOR136W, strain idh2, active compounds read low 0.828 | S. cerevisiae deletion strains, locus YOR144C, strain elg1, active compounds read low 0.756 | S. cerevisiae deletion strains, locus YOR184W, strain ser1, active compounds read low 0.584 | S. cerevisiae deletion strains, locus YOR231W, strain MKK1, active compounds read low 0.106 | S. cerevisiae deletion strains, locus YOR316C, strain cot1, active compounds read low 0.688 | S. cerevisiae deletion strains, locus YPL055C, strain LGE1, active compounds read low 0.732 | S. cerevisiae deletion strains, locus YPL241C, strain CIN2, active compounds read low 0.819 | S. cerevisiae deletion strains, locus YPL256C, strain CLN2, active compounds read low 0.113 | S. cerevisiae deletion strains, locus YPR119W, strain clb2, active compounds read low 0.691 | S. cerevisiae deletion strains, locus YPR141C, strain kar3, active compounds read low 0.724 | S. cerevisiae deletion strains, locus YPR163C, strain tif3, active compounds read low 0.562 | S. cerevisiae deletion strains, locus YPR167C, strain met16, active compounds read low 0.731 | S. cerevisiae deletion strains, strain wtn01, active compounds read low 0.732 | S. cerevisiae strains, strain wild type, active compounds read low 0.809
inactive: S. cerevisiae deletion strains, locus YIL073C, strain SPO22, active compounds read low 0.801 | S. cerevisiae deletion strains, locus YNL128W, strain TEP1, active compounds read low 0.878 | S. cerevisiae deletion strains, locus YOL006C, strain TOP1, active compounds read low 0.739 | S. cerevisiae deletion strains, locus YOL012C, strain htz1 0.527

From PubChem BioAssay AID1159580 (chemical genetic matrix, 2015)
